Screens as filed in PubChem.
Most compounds without a hit are left out; they make up all but 4% or so of the library.
Peg3 prom inh: Peg3 promoter-driven luciferase inhibitors, primary screen, cell-based, HeLa, luciferase luminescence; HeLa PEG-Prom luciferase reporter, overnight; inhibition, % at 20 µM; hit rate 1.7% among 360,000; AID 588405, 2011;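 active = inhibition of at least 50% at 20 µM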
KKLEB tox: cytotoxicity in KKLEB CF airway cells, primary screen, cytotoxicity control for CF NF-kB inhibitor project, cell-based, uHTS, fluorescence assay plates; KKLEB CF airway cells viability, ATPlite luminescence, overnight; stronger effect = lower value; cells stimulated with P. aeruginosa culture filtrate; activity change (cytotoxicity), % at 5 µM; hit rate 0.36% among 360,000; AID 602141, 2011;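 active = corrected activity change at or below -50% at 5 µM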
CF NFkB block: inhibitors of PAF-induced NF-kB signaling, primary screen, cell-based, GFP fluorescence, uHTS. AID 588850, 2011. hit rate 0.86% among 360,000. inhibition, % at 5 µM. KKLEB NF-kB-GFP reporter, GFP fluorescence overnight;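 active = at least 50% inhibition at 5 µM, scaled per plate between neutral and stimulator controls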;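 also: PAF is a Pseudomonas aeruginosa culture filtrate used as stimulus; plate controls were PAF-stimulated DMSO wells for no effect and unstimulated DMSO wells for full effect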
HIF-2a block: HIF-2a reporter inhibitors, primary screen, luminescence, 786-0 RCC cells; hit rate 0.72% among 360,000; inhibition, % at 18.8 µM; 786-0 RCC cells HIF-2a reporter, luciferase luminescence, overnight; AID 624352, 2012;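 active = inhibition of the luminescence signal of 40% or more relative to plate controls, in a single-dose primary screen at 18.75 µM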
TWEAK Fn14 block: inhibitors of TWEAK-Fn14 signaling, primary screen, luciferase reporter cells, uHTS; TWEAK-stimulated Fn14 reporter cells, luciferase luminescence, 8 h; inhibition, % at 10 µM; hit rate 2% among 360,000; AID 1159606, 2016; in the data active = inhibition above about 50%
TROY signal inh: inhibitors of TROY-driven NF-kB signaling, primary screen, Q293 LMP1-TROYcd cells, NF-kB luciferase, uHTS | Q293 LMP1-TROYcd NF-kB luciferase reporter, 4 h | inhibition, % at 10 µM | hit rate 0.98% among 360,000;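 active = compounds whose plate-normalised and pattern-corrected inhibition of the luciferase reporter signal at the single screening dose is 50% or more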
Mdm2-MdmX confirm: retested Mdm2-MdmX interaction blockers, confirmation, cell-based, luminescence, single concentration, set 2; AID 504601, 2011; hit rate 99% among 740; SaOS-2 split-luciferase Mdm2/MdmX complementation; shares compounds with HIF-2a block; inhibition, % at 8 µM;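 active = mean inhibition of the luminescence signal across two replicates at or above 26 percent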
Target sequence (O15151 whole entry, looked up): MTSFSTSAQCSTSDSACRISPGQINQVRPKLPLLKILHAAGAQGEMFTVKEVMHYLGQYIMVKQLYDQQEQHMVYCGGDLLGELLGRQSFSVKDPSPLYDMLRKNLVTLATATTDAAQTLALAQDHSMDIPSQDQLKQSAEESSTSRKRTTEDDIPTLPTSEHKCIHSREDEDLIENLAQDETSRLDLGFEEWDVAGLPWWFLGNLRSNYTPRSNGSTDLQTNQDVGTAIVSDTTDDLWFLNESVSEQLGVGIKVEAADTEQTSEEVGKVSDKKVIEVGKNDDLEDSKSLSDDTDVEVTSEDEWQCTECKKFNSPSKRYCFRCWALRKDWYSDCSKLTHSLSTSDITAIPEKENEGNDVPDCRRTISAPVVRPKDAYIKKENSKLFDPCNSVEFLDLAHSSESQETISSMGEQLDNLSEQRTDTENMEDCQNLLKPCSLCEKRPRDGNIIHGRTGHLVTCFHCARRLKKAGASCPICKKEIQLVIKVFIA
Target sequence (Q00987 whole entry, looked up): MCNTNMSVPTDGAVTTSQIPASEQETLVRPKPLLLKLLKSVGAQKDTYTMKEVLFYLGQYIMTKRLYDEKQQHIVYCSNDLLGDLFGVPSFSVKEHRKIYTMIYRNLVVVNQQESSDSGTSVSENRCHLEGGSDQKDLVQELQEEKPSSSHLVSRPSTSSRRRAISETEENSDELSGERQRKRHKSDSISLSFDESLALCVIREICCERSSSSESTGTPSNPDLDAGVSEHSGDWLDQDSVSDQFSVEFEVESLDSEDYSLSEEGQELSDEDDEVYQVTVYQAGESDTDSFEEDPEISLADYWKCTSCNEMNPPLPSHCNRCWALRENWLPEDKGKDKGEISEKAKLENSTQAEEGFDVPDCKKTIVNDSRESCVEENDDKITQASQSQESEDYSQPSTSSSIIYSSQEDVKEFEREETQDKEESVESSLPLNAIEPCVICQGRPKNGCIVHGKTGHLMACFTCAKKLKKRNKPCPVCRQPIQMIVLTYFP
HIF-2a inh conf: HIF-2a reporter inhibitor retest, confirmation, luminescence, 786-0 RCC cells. shares compounds with HIF-2a block. HIF-2a luciferase reporter luminescence, overnight. inhibition, % at 18.8 µM. hit rate 56% among 1,800;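 active = mean inhibition across four replicates of at least 40 percent at the single tested concentration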
HIF-1a counter: HIF-1a luciferase reporter signal reduction – MiaPaCa-2 cells, single concentration, counter-screen for HIF-2a inhibitor project, confirmation | shares compounds with HIF-2a block | MiaPaCa-2 HIF-1a luciferase reporter, desferoxamine, overnight | inhibition, % at 18.8 µM | hit rate 72% among 1,800;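 active = mean inhibition of the reporter signal across four replicates at the single tested dose of 50% or more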
Active calls of the source: *; / = not tested or not shown.

SMILES	Peg3 prom inh	KKLEB tox	CF NFkB block	HIF-2a block	TWEAK Fn14 block	TROY signal inh	HIF-2a inh conf	HIF-1a counter	others
O=C(CCN1C(=O)/C(=C/c2ccccc2Cl)SC1=S)Nc1ccccn1	-47	-6	-12	-1	-6	-19	/	/
O=c1oc(-c2ccccc2)cc(Cl)c1Cl	109*	-103*	74*	42*	31	31	27	107*
O=[N+]([O-])c1ccc(/C=N/NC(=S)Nc2ccc(Cl)cc2Cl)s1	60*	0	-2	-29	4	47	/	/	Mdm2-MdmX confirm=84*
Cc1ccccc1C(=O)Nc1c(C(=O)N(CCN(C)C)Cc2ccco2)oc2ccccc12	15	3	2	12	-12	-8	/	/
CC(C)NC(=O)C1C(c2ccc(C(F)(F)F)cc2)=Nc2ccccc2N1C(=O)c1cccc(C(F)(F)F)c1 (centres undefined)	/	/	/	-9	/	/	/	/
CC(=O)Nc1cccc(-c2cnc(N)c(C(=O)c3cccnc3)n2)c1	71*	-8	75*	41*	82*	38	/	/	Mdm2-MdmX confirm=102*
O=Cc1ccc(-c2cccs2)s1	-89	-19	3	44*	-18	4	52*	-13
CCC(=O)Nc1ccc(C(=O)Cn2ncc(Cl)c(Cl)c2=O)cc1	106*	-4	44	90*	76*	17	-9	105*
Cc1nc2c(C(=O)NCCC(C)C)c[nH]n2c(=O)c1Cl	-4	11	-8	12	10	7	/	/
COc1cc(/C=C/C(=O)c2ccc3c(c2)OCCO3)cc(Br)c1OCC(=O)N(C)C	107*	0	4	93*	83*	33	91*	102*	Mdm2-MdmX confirm=101*
C#CC(=O)CC1(CN(Cc2ccccc2)C(=O)OC(C)(C)C)CCCCC1	60*	-104*	84*	44*	11	-9	2	19
Cc1ccc([C@@H]2CC(=O)[C@@H]3CN(S(=O)(=O)c4ccc(C)cc4)[C@H](c4ccccc4)C[C@@H]3N2S(=O)(=O)c2ccc(Cl)cc2)cc1	13	-2	2	9	-10	13	/	/
COc1ccc2c(CC(=O)Nc3nc(C)cs3)coc2c1	-73	-13	6	-62	5	-14	/	/
O=C(NCCCc1ccccc1)c1cccc(Br)c1	-90	-9	14	-113	-25	-43	/	/
Cc1ccc(F)c([C@H]2[C@H]3C=CC[C@@H](C)[C@@H]3C(=O)N2Cc2ccccc2)c1	30	-13	47	42*	14	-21	31	21
CN(C)CCCN(C(=O)CCc1ccccc1)c1nc2ccc(F)cc2s1	-2	5	3	-3	-4	-12	/	/
COc1ccc(N2CC(C(=O)Nc3ccc4c(c3)OCCO4)CC2=O)cc1 (centres undefined)	18	-2	-1	12	42	-7	/	/
O=C(CSc1nnc(CNC(=O)c2ccccc2)o1)NCC1CCCO1 (centres undefined)	0	8	-25	5	-2	6	/	/
COc1ccc2cc3c(N)nn(C(=O)Cc4c[nH]c5ccccc45)c3nc2c1	106*	-26	86*	50*	95*	67*	30	102*	Mdm2-MdmX confirm=102*
Nc1ccc(S(=O)(=O)c2ccccc2)nc1	11	1	13	13	22	-17	/	/
Cn1c(N)c(C(=O)COC(=O)Cc2ccc(Cl)c(Cl)c2)c(=O)n(C)c1=O	4	7	-31	7	-19	5	/	/
CCOc1ccc(CCN2C(=O)C(=O)N([C@@H](Cc3ccccc3)CN3CCC[C@H]3CN3C(=O)C(=O)NC[C@@H]3Cc3ccccc3)C[C@@H]2CC(C)C)cc1	/	/	/	48*	12	15	5	103*
Cc1sc2nc(C3CC3)nc(SCC(=O)N3c4ccccc4CC3C)c2c1C (centres undefined)	16	-11	3	-6	28	25	/	/	Mdm2-MdmX confirm=101*
Cn1c(-c2cccc([N+](=O)[O-])c2)cnc1NCc1cccc(F)c1	17	5	6	3	3	14	/	/
Cc1ccc(-c2nnc(-c3ccccc3)c(-c3ccccc3)n2)cc1	-23	17	5	-62	-4	-18	/	/
SMILES	Peg3 prom inh	KKLEB tox	CF NFkB block	HIF-2a block	TWEAK Fn14 block	TROY signal inh	HIF-2a inh conf	HIF-1a counter	others
COc1ccc(/C=N\n2nnc3ccccc32)cc1	48	-19	1	40*	90*	45	72*	42
O=C(O)c1cc2c([nH]c1=O)CCCC2	5	-3	4	16	-13	-5	/	/
Nc1ccc(N2CCCC2)c(S(=O)(=O)Nc2cccc(C(F)(F)F)c2)c1	-4	-14	28	17	17	7	/	/
Nc1ccc(-c2nc3cc(N)ccc3o2)cc1	-201	-4	16	-155	25	-28	/	/
Cc1ccc(C(=O)NC(=S)Nc2ccc(-c3cc4ccccc4oc3=O)cc2)c(C)c1	48	1	13	81*	48	/	76*	56*
CCOc1ccc(S(=O)(=O)N2CCC(C(=O)N3CCN(c4ccccc4)CC3)CC2)cc1	21	1	1	2	18	12	/	/
NC1=NC[C@@H](CC2CCCCC2)N1CCc1cc(C(F)(F)F)cc(C(F)(F)F)c1	94*	4	15	-27	3	7	/	/	Mdm2-MdmX confirm=103*
Cc1ccc(C)c(S(=O)(=O)ON2C(=O)c3ccccc3C2=O)c1	56*	-13	-8	68*	9	-9	57*	2
CC(C)(C(=O)O)c1ccc([C@H](O)CCCN2CCC(C(O)(c3ccccc3)c3ccccc3)CC2)cc1	-7	-3	-23	-8	5	-19	/	/
O=C(Cc1cccc2ccccc12)Nc1ccc(-c2cc3ccccc3oc2=O)cc1	13	-13	22	53*	-12	58*	68*	52*
O=C(CN1C(=O)CSc2ccc(S(=O)(=O)N3CCCCCC3)cc21)NCCc1ccccc1	3	-9	-11	-6	6	-5	/	/
CCCn1c(=O)[nH]c(=O)c2c1nc(-c1cc([N+](=O)[O-])ccc1Cl)n2CCOC	8	-2	6	0	-6	4	/	/
Cc1ccc(-c2cc(-c3ccccc3)c(C#N)c(Br)n2)cc1	6	-5	4	11	-18	-34	/	/
COc1cc(/C=C/C(=O)OCC(=O)Nc2cc(S(=O)(=O)N3CCCC3)ccc2Cl)cc(OC)c1OC	-3	-4	29	9	13	-2	/	/
